Assay results from PubChem BioAssay AID463173 (ICCB-Longwood Screening Facility, Harvard Medical School, 2010).
Out of some 52,000 compounds screened, about 4,300 (8.3%) were called active. The sample holds actives, similar compounds and a random draw of the others, so the mix is not that of the screen. No stated cut-off is given here; in the data, active means survival mostly below about 52% (no sharp cut-off); inactive means mostly above about 56%.

System: DeltatarO mutant
Assay: growth inhibition of S. aureus wild type versus tarO mutant, primary screen, teichoic acid synthesis inhibitors, RN4220, OD600 (AID 463173)
Details: OD600, 18 h, active compounds read low, screened at 18.75 µg/mL (by protocol)

SMILES | survival
O=C(Cc1ccc(Cl)cc1)Nc1nnc2n1CCS2 | 77% (inactive)
CCCCC(=O)Nc1cc(-c2nc3cccnc3s2)ccc1C | 35% (active)
N#Cc1c(NC(=O)c2cccs2)sc2c1CCCCC2 | 87% (inactive)
Cc1ccc2cc3cc(C(=O)N4CCN(c5ccc(Cl)cc5)CC4)oc3nc2c1 | 85% (inactive)
COc1cccc(CNC(=O)CCC(=O)N2CC3CCCN3c3ccccc32)c1 (stereo unspecified) | 66% (inactive)
COc1cc([N+](=O)[O-])ccc1NC(=O)N1CCN(c2cc(-c3noc(C)n3)ccc2C)CC1 | 94% (inactive)
Nc1ccc(Oc2ccc(C(=O)O)c(C(=O)O)c2)cc1 | 98% (inactive)
COc1ccc(CNC(=O)c2ccc(Cn3c(=O)c4cccn4c4cccnc43)cc2)cc1OC | 67% (inactive)
Cc1ccc(CNC(=O)Cn2ncc3c([nH]c4ccc(C)cc43)c2=O)cc1 | 88% (inactive)
O=C(COc1ccccc1)Nc1ccccc1C(=O)OCc1cc(=O)n2nc(C3CC3)sc2n1 | 89% (inactive)
Cc1ccc(-c2nc3ccccc3o2)cc1NC(=O)Cc1ccc(Cl)cc1 | 73% (inactive)
O=C(O)CCC(=O)Nc1ccc2c(c1)oc1ccccc12 | 86% (inactive)
Cc1ccc(NC(=O)c2c(C)nn(-c3ccccc3)c2-n2cccc2)c(Cl)c1 | 79% (inactive)
Clc1ccc2nc(Nc3ccccc3Cl)nc(-c3ccccc3)c2c1 | 75% (inactive)
COc1ccc(C2C=C(c3ccccc3)Nc3nc(NC(C)=O)nn32)cc1 (stereo unspecified) | 53% (inactive)
CCc1ccccc1NC(=O)Cn1c(=O)c2cccn2c2ccc(F)cc21 | 83% (inactive)
COc1ccc(C(=O)Nc2ccc3nc4n(c(=O)c3c2)CCCCC4)cc1OC | 91% (inactive)
CCCNC(=O)c1ccc(Cn2c(SCC(=O)NC(C)C)nc3ccccc3c2=O)cc1 | 102% (inactive)
CC1CCN(S(=O)(=O)c2ccc3c(c2)CCN3C(=O)Nc2ccc(Br)cc2F)CC1 | 74% (inactive)
CCOc1ccccc1NC(=O)c1ccc2c(c1)CCCN2S(C)(=O)=O | 81% (inactive)
O=C(NCc1cccs1)c1ccc2c(c1)sc1nc(-c3ccc(F)cc3)cn12 | 71% (inactive)
COc1ccc(OC)c(CCNC(=O)c2sc3nc4n(c(=O)c3c2C)CCCC4)c1 | 80% (inactive)
CC1=Nc2cc(C(=O)NCCc3ccc(Cl)cc3)ccc2Sc2c(C)ccc(C)c21 | 74% (inactive)
COc1ccc(Cn2c(=O)c3oc4ccccc4c3n(Cc3cccc(C)c3)c2=O)cc1 | 64% (inactive)

SMILES | survival
COc1nnc(-c2ccc(N3CCCCC3)c(NC(=O)c3ccccc3Cl)c2)c2ccccc12 | -1% (active)
CCOc1ccc(CCNC(=O)Cn2ccc3cc(S(=O)(=O)N4CCCCC4)ccc32)cc1 | 102% (inactive)
CC(C)c1ccc(NC(=O)c2cccc3c2C(=O)N(C2CCCCC2)C3)cc1 | -10% (active)
CCOc1ccc(CNC(=O)C2CCCN(c3nn4cc(-c5ccc(F)cc5)nc4s3)C2)cc1 (stereo unspecified) | 67% (inactive)
Cc1ccc(-c2nc3ccccc3o2)cc1NC(=O)c1cccc2c(Cl)cccc12 | 47% (active)
COc1ccc(NC(=O)C2=C(C)Nc3nc(SCc4ccccc4)nn3C2c2cc(OC)ccc2OC)cc1 (stereo unspecified) | 78% (inactive)
Cc1ccc(NC(=O)CCSCCc2ccccn2)cc1 | 93% (inactive)
CCC(CC)c1nn2c(=O)cc(COc3ccc(NC(=O)c4ccccc4Cl)cc3)nc2s1 | 94% (inactive)
CCOc1ccc(C2CC(=O)Nc3nc(SCc4ccccc4C)[nH]c(=O)c32)cc1OC (stereo unspecified) | 103% (inactive)
CCc1ccc(CNC(=O)c2cc3c(=O)n(Cc4cccs4)ccc3nc2C)cc1 | 32% (active)
CCc1ccc(CNC(=O)c2cc3ccccn3n2)cc1 | 97% (inactive)
COc1ccccc1N1CCN(S(=O)(=O)c2ccc(-c3ccno3)cc2OC)CC1 | 86% (inactive)
O=C(NC12CCC(O)C(SC1)C2O)c1ccccc1 (stereo unspecified) | 109% (inactive)
COc1cccc(Nc2cc(-c3ccccc3)nc(C)n2)c1 | 37% (active)
CN(C)C(=O)c1c(NC(=O)c2ccccc2F)sc2c1CCCC2 | 76% (inactive)
N#CSc1cnc(NC2CCCCC2)s1 | 1% (active)
O=C(NC1CC(=O)N(c2ccc(Cl)cc2)C1)c1cc2ccccc2o1 (stereo unspecified) | 52% (active)
Cc1ccc(NC(=O)N2CCC(CN3CCCCCC3)CC2)c(Cl)c1 | 84% (inactive)
CCCCC(CC)CNC(=O)CN(C)S(=O)(=O)c1ccc2c(c1)c(=O)n(C)c(=O)n2C (stereo unspecified) | 73% (inactive)
COc1ccccc1/C=C/c1nc(C#N)c(NCCc2ccccc2)o1 | 71% (inactive)
Cc1ccccc1CN1C(=O)c2ccccc2S(=O)(=O)c2ccc(C(=O)OCC3CCCO3)cc21 (stereo unspecified) | 71% (inactive)
COc1cc(Nc2nc(SCc3cccc(Cl)c3)nc3ccccc23)cc(OC)c1 | 37% (active)
COc1ccc(-c2cc(C(F)(F)F)nc(NCc3ccccc3)n2)cc1OC | 42% (active)
CCCN(CCC)c1nn2c(=O)c(C(=O)NCc3cccc(OC)c3)cnc2s1 | 84% (inactive)

SMILES | survival
O=C(CSc1nc(-c2ccc(F)cc2)cc(C(F)(F)F)n1)NCc1ccccc1 | 62% (inactive)
Nc1c(C(=O)Nc2ccc(C(F)(F)F)cc2)sc2nc(-c3cccs3)ccc12 | 70% (inactive)
CCOc1ccccc1NC(=O)Cc1noc2ccc(C)cc12 | 48% (inactive)
Cc1nn(-c2ccccc2)c2[nH]c(=O)c(CNCc3cccnc3)cc12 | 102% (inactive)
O=C(CCn1cnnn1)Nc1ccc(F)cc1 | 72% (inactive)
CCCNC(=O)N(C)c1ncnnc1NC | 98% (inactive)
O=C(NC1CCCC1)c1ccc(CSc2nc3ccncc3n2Cc2ccc(F)cc2)cc1 | 68% (inactive)
COc1ccc(CNC(=O)c2cc3c(-c4ccccc4F)nn(C)c3s2)cc1 | 61% (inactive)
COc1ccc(OC)c(CCNc2nc3cc(OC)c(OC)cc3c3nc(-c4cccnc4)nn23)c1 | 126% (inactive)
Cn1nnnc1SCCCNCc1ccccc1OCc1ccc(F)cc1 | 57% (active)
CCn1c(=O)n(CC)c2cc(N3CCCCC3)c(NC(=O)Nc3cc(C)cc(C)c3)cc21 | 100% (inactive)
O=C(CSc1nnc2scc(-c3ccc(Cl)cc3)n12)Nc1ccc(F)cc1 | 57% (inactive)
CC(=O)Nc1nonc1-c1nnc(SCC(=O)Nc2ccccc2)n1-c1ccccc1 | 39% (active)
CCOc1cccc2cc(-c3nc4sc(C(=O)Nc5ccc(C)cc5)c(C)c4c(=O)[nH]3)c(=O)oc12 | 51% (inactive)
Cc1ccccc1CNC(=O)Cn1nc(C)c2nn(-c3ccc(Cl)cc3)c(C)c2c1=O | 37% (active)
Nc1nc(CC(=O)NN=C2CCCCCC2)cs1 | 65% (inactive)
COc1cc(NC(=O)N2CCC3(CC2)Nc2ccccc2-n2cccc23)cc(OC)c1OC | 101% (inactive)
O=C1CN(C(=O)Cc2ccccc2)C(c2ccc(F)cc2)c2cc(Br)ccc2N1 (stereo unspecified) | 61% (inactive)
Cc1cc(C)c(NC(=O)Cn2c(=O)c3cccn3c3ccccc32)c(C)c1 | 51% (inactive)
COCCn1ccc2c(OCC(=O)Nc3cccc(OC)c3)cccc2c1=O | 92% (inactive)
O=C(Cn1nc(C(F)(F)F)c2c1CCC2)Nc1ccc(Cl)cc1 | 54% (inactive)
CCc1ccccc1NC(=O)c1cnc(N2CCCCC2)c2ccccc12 | 96% (inactive)
CCc1ccc(OCC(=O)N(Cc2ccc(C(C)C)cc2)C2CCS(=O)(=O)C2)cc1 (stereo unspecified) | 23% (active)
Cn1c(/C(C#N)=C/c2ccc(C(F)(F)F)cc2)nc2ccccc21 | 103% (inactive)

SMILES | survival
CCN(CC)c1ccc(C(=O)NCc2ccc3c(c2)CCN3C(=O)c2ccc(F)cc2)cc1 | 84% (inactive)
Cc1cccc(NC(=O)CS(=O)(=O)c2nc(-c3ccccc3)cn2-c2cccc(Cl)c2)c1C | 63% (inactive)
CCc1cccc(C)c1Nc1c(-c2cccc(O)c2)nc2nc(C)cc(C)n12 | 66% (inactive)
COc1ccccc1N1CCN(c2nc3ccc(C)cc3nc2-n2nc(C)cc2C)CC1 | -5% (active)
O=C(CN1C(=O)COc2ccc(S(=O)(=O)N3CCCCCC3)cc21)N1CCN(c2cccc(C(F)(F)F)c2)CC1 | 61% (active)
Cc1ccc2oc(C(=O)Nc3sc4c(c3C(=O)NCC3CCCO3)CCC4)cc(=O)c2c1 (stereo unspecified) | 79% (inactive)
COc1ccc(-c2nc3ccccc3o2)cc1NC(=O)COc1ccc(C(C)(C)C)cc1 | 4% (active)
Cc1cccc(C)c1-n1ncc(C(=O)N2CCN(c3ncccn3)CC2)c1C1CCN(C(=O)OC(C)(C)C)CC1 | 95% (inactive)
Cc1cccc(NC(=O)NCCn2c(=O)oc3ccc(C)cc32)c1 | 71% (inactive)
C=CCn1c(Br)nc2c1c(=O)n(C)c(=O)n2C | 73% (inactive)
Cc1ccc(Cn2c(=O)c3cccnc3n(CC(=O)Nc3cc(Cl)ccc3C)c2=O)cc1 | 85% (inactive)
COc1ccccc1NC(=O)Cn1c(=O)n(CC(=O)NCc2ccccc2Cl)c(=O)c2sccc21 | 172% (inactive)
COc1cc(C)ccc1OCCSc1nnc(-c2cccs2)o1 | 40% (active)
COc1ccccc1-c1ccnc2[nH]n(-c3ccccc3)c(=O)c12 | 64% (inactive)
CC1CCN(S(=O)(=O)c2ccc3nc(N4CCN(c5ccccc5)CC4)ccc3c2)CC1 | 78% (inactive)
COc1cccc(C(=O)NCCc2csc(-c3cccc(F)c3)n2)c1OC | 75% (inactive)
O=c1nc2sc3ccccc3n2c(=O)n1-c1ccc(Cl)c(Cl)c1 | 22% (active)
CCCOc1ccc(C2C(=O)N(C3CCCCC3)CC(=O)N2CCc2ccccc2)cc1OC (stereo unspecified) | 86% (inactive)
O=C(CC1N=C2c3ccccc3N=C(SCC(=O)Nc3ccccc3F)N2C1=O)NCc1ccc2c(c1)OCO2 (stereo unspecified) | 73% (inactive)
CC(C)c1ccc(OCC(O)CN2CCN(c3ccc(F)cc3)CC2)cc1 (stereo unspecified) | 56% (inactive)
COc1ccc(NC(=O)CN2C(=O)C(=O)c3ccccc32)c(OC)c1 | 52% (active)
CCN1CCN(c2nnc(-n3cccc3C(=O)NCc3ccccc3OC)s2)CC1 | 46% (active)
COc1ccc(N2CCN(C(=O)CCc3c(C)nc4cc(-c5ccc(OC)cc5OC)nn4c3C)CC2)cc1 | 104% (inactive)
CCc1ccc(C(=O)c2cn(CC(=O)Nc3cccc(OC)c3)c3cc4c(cc3c2=O)OCO4)cc1 | 72% (inactive)
